Most compounds without a hit are left out; they make up all but 4% or so of the library.
Peg3 prom inh = inhibitors of Peg3 promoter | HeLa PEG-Prom luciferase reporter, luminescence, overnight | inhibition, % at 20 µM | 1.7% of 360,000 active | AID 588405;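 active = inhibition of at least 50% at 20 µM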
TWEAK-Fn14 inh = blocks TWEAK-Fn14 interaction in a reporter cell assay; TWEAK-stimulated Fn14 reporter cells, luciferase luminescence, 8 h; inhibition, % at 10 µM; 2% of 360,000 active; AID 1159606; in the data active = inhibition above about 50%
TROY signal inh = inhibitors of TROY-dependent NF-kB signaling; Q293 LMP1-TROYcd NF-kB luciferase reporter, 4 h; AID 1347056; inhibition, % at 10 µM; 0.98% of 360,000 active;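 active = compounds whose plate-normalised and pattern-corrected inhibition of the luciferase reporter signal at the single screening dose is 50% or more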
HIF-2a inh = inhibitors of HIF-2a; 786-0 RCC cells HIF-2a reporter, luciferase luminescence, overnight; inhibition, % at 18.8 µM; 0.72% of 360,000 active;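 active = inhibition of the luminescence signal of 40% or more relative to plate controls, in a single-dose primary screen at 18.75 µM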
LMP1 NFkB inh = reduces LMP1-driven NF-kappaB luciferase signal; LMP1-induced NF-kappaB luciferase reporter cells, luminescence; inhibition, % at 12.5 µM; 0.69% of 350,000 active; in the data active = inhibition above about 41%;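 also: 0% = neutral control wells and 100% = reference inhibitor control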
TRPM1 prom inh = inhibitors of MITF-driven TRPM1 promoter in melanoma cells; SK-MEL-5 TRPM1 promoter luciferase, 24 h; inhibition, % at 12.5 µM; 0.83% of 330,000 active; AID 488899;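 active = mean inhibition across replicates of 60% or more, whatever share of single replicates reaches that level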
An asterisk follows results filed as active.

Screening c1cc(-c2cc3cc(N4CCOCC4)ccc3o2)cs1 returned Peg3 prom inh -98.1, TWEAK-Fn14 inh 65.2*, TROY signal inh 37.8, HIF-2a inh -247.4, LMP1 NFkB inh 2.5 and TRPM1 prom inh -31.5.
`Cc1ccnc(NC(c2cccnc2)c2ccc3cccnc3c2O)c1` (stereo not drawn) gave Peg3 prom inh 9.4, TWEAK-Fn14 inh -7.8, TROY signal inh 17.8, HIF-2a inh 17.7, LMP1 NFkB inh 4.1 and TRPM1 prom inh 12.0.
For Cc1cc(NCCNC2=CC(=O)CCC2)nc2ccccc12 the results were Peg3 prom inh 7.0, TWEAK-Fn14 inh 73.5*, TROY signal inh 5.7, HIF-2a inh 9.0, LMP1 NFkB inh 1.8 and TRPM1 prom inh 7.8.
COc1ccc(NC(=O)CN2CCC(C(=O)c3ccc(F)cc3)CC2)c(OC)c1 was read as Peg3 prom inh 32.1, TWEAK-Fn14 inh -13.3, TROY signal inh 7.1, HIF-2a inh 15.2, LMP1 NFkB inh 3.0 and TRPM1 prom inh 21.1.
`Cc1ccc(CC(=O)NCC(O)c2ccccc2)cc1` (stereo not drawn) gave Peg3 prom inh -90.5, TWEAK-Fn14 inh 1.9, TROY signal inh -6.5, HIF-2a inh -32.8, LMP1 NFkB inh -19.0 and TRPM1 prom inh -4.7.
`O=C(Nc1ccc(C(=O)N2CCOCC2)cc1)C1CC1` gave Peg3 prom inh -14.5, TWEAK-Fn14 inh 3.9, TROY signal inh 7.6, HIF-2a inh -6.4, LMP1 NFkB inh 3.0 and TRPM1 prom inh 12.0.
O=[N+]([O-])c1cccc(S(=O)(=O)N2CCN(c3ccccn3)CC2)c1 was read as Peg3 prom inh -3.3, TWEAK-Fn14 inh 59.8*, TROY signal inh 8.5, HIF-2a inh 4.1 and LMP1 NFkB inh -5.1.
`O=C1C2C3C=CC(CC3)C2S(=O)(=O)C2C3C=CC(CC3)C12` (stereo not drawn) gave Peg3 prom inh 0.9, TWEAK-Fn14 inh -24.9, TROY signal inh 6.5, HIF-2a inh 5.2 and LMP1 NFkB inh -2.2.
Screening Cc1ccc(N2CC(C(=O)Nc3ccc(S(=O)(=O)NCC4CCCO4)cc3)CC2=O)cc1C (stereo not drawn) returned Peg3 prom inh -0.1, TWEAK-Fn14 inh 15.0, TROY signal inh 8.3, HIF-2a inh -0.7, LMP1 NFkB inh -1.7 and TRPM1 prom inh 21.2.
For CC1(NC(=O)c2cc(Cl)nc3ccccc23)CCS(=O)(=O)C1 (stereo not drawn) the results were Peg3 prom inh 11.3, TWEAK-Fn14 inh -13.0, TROY signal inh -1.0, HIF-2a inh 3.3, LMP1 NFkB inh -0.4 and TRPM1 prom inh -5.3.
For CCN(CC)CCCNC(=O)c1csc(Nc2cccc3ccccc23)n1 the results were Peg3 prom inh -7.5, TWEAK-Fn14 inh -10.3, TROY signal inh -12.2, HIF-2a inh 13.3, LMP1 NFkB inh 12.5 and TRPM1 prom inh 10.6.
`COC(=O)C1CCN(C(=O)CCCOc2ccccc2)CC1` gave Peg3 prom inh -159.0, TWEAK-Fn14 inh 50.6*, TROY signal inh -5.3, HIF-2a inh -112.3, LMP1 NFkB inh 10.2 and TRPM1 prom inh -49.3.
For Cc1cc(C)cc(NC(=O)c2ccc([N+](=O)[O-])o2)c1 the results were Peg3 prom inh 75.1*, TWEAK-Fn14 inh 22.3, TROY signal inh -13.0, HIF-2a inh 19.1, LMP1 NFkB inh -26.3 and TRPM1 prom inh 65.2*.
Screening COc1cc(NC(=O)c2ccc([N+](=O)[O-])o2)ccc1NC(=O)c1ccco1 returned Peg3 prom inh 57.2*, TWEAK-Fn14 inh 0.8, TROY signal inh 12.8, HIF-2a inh -45.0, LMP1 NFkB inh -33.6 and TRPM1 prom inh 84.2*.
COc1ccc(-n2ncc3c(NCc4cccnc4)ncnc32)cc1 was read as Peg3 prom inh -223.7, TWEAK-Fn14 inh 0.2, TROY signal inh -62.0, HIF-2a inh -220.3, LMP1 NFkB inh -27.3 and TRPM1 prom inh -63.2.
Screening CCc1ccccc1NC(=O)CCS(=O)(=O)c1ccc(C)cc1 returned Peg3 prom inh 2.3, TWEAK-Fn14 inh 5.6, TROY signal inh 5.6, HIF-2a inh 19.8, LMP1 NFkB inh 7.4 and TRPM1 prom inh -1.0.
`CC(=O)Nc1ccc(S(=O)(=O)c2ccnc3cc(Cl)ccc23)cc1` gave Peg3 prom inh 14.9, TWEAK-Fn14 inh 77.2*, TROY signal inh 22.2, HIF-2a inh 31.1 and LMP1 NFkB inh 13.9.
CCOC(=O)c1c2ccc(OCC(=O)N/N=C/c3ccc(C)cc3)cc2n2ccccc12 was read as Peg3 prom inh 83.8*, TWEAK-Fn14 inh 14.8, TROY signal inh 15.2, HIF-2a inh -30.1, LMP1 NFkB inh -8.1 and TRPM1 prom inh 7.4.
Screening CCOc1ccc(/C=C2\SC(=S)N(CCCC(=O)NCCCN3CCOCC3)C2=O)cc1 returned Peg3 prom inh 68.2*, TWEAK-Fn14 inh 25.5, TROY signal inh 8.7, HIF-2a inh 70.8*, LMP1 NFkB inh 54.7* and TRPM1 prom inh 57.2.
COc1ccc(NC(=S)NC(NC(=O)c2cccc(Cl)c2)C(Cl)(Cl)Cl)c([N+](=O)[O-])c1 (stereo not drawn) was read as Peg3 prom inh 34.4, TWEAK-Fn14 inh 39.8, TROY signal inh 7.1, HIF-2a inh -40.1, LMP1 NFkB inh 6.9 and TRPM1 prom inh -13.0.
For CC1CCCCC12NC(=O)N(CC(=O)Nc1ccc(N3CCCCC3)cc1)C2=O (stereo not drawn) the results were Peg3 prom inh 0.7, TWEAK-Fn14 inh -0.6, TROY signal inh 4.9, HIF-2a inh -1.9, LMP1 NFkB inh -5.0 and TRPM1 prom inh -8.8.
CCc1n[nH]c(=S)n1/N=C/c1ccc(N(C)c2ccccc2)cc1 was read as Peg3 prom inh -21.3, TWEAK-Fn14 inh -12.9, TROY signal inh 26.9, HIF-2a inh -6.6, LMP1 NFkB inh 75.7* and TRPM1 prom inh -2.3.
`COCCn1c(SCC(=O)N2CCc3ccccc32)nc2c(c1=O)SC(C)C2` (stereo not drawn) gave Peg3 prom inh 16.6, TWEAK-Fn14 inh -5.1, TROY signal inh 2.1, HIF-2a inh 9.9, LMP1 NFkB inh 88.5* and TRPM1 prom inh 6.3.
`CC1(C)CC2(C)OC2C2(C1)N=NC(=Nc1ccccc1)O2` (stereo not drawn) gave Peg3 prom inh 72.8*, TWEAK-Fn14 inh 28.2, TROY signal inh -15.6 and HIF-2a inh -31.9.
For CNC(=O)COC(=O)c1cc(F)c(F)cc1Cl the results were Peg3 prom inh 7.1, TWEAK-Fn14 inh 87.3*, TROY signal inh -0.2, HIF-2a inh 5.1, LMP1 NFkB inh 2.2 and TRPM1 prom inh 4.1.
For Cc1cccc(NC(=O)c2ccc3c(Cl)c4c(nc3c2)CCCC4)n1 the results were Peg3 prom inh -91.9, TWEAK-Fn14 inh 62.9*, TROY signal inh 70.6*, HIF-2a inh -122.6, LMP1 NFkB inh -33.9 and TRPM1 prom inh -22.9.
`N#Cc1c(N)nc(SCC(=O)C23CC4CC(CC(C4)C2)C3)c(C#N)c1-c1ccc(Cl)cc1` gave Peg3 prom inh 19.1, TWEAK-Fn14 inh -44.5, TROY signal inh -15.5, HIF-2a inh -18.9, LMP1 NFkB inh -1.5 and TRPM1 prom inh 10.2.
For COc1ccc(NC(=O)N(C)C[C@H]2Oc3ncc(Br)cc3C(=O)N([C@H](C)CO)C[C@@H]2C)cc1 the results were Peg3 prom inh 1.0, TWEAK-Fn14 inh 10.4, TROY signal inh 5.8, HIF-2a inh 8.1 and LMP1 NFkB inh -3.9.
